The text below walks through data of PubChem BioAssay AID463173 (ICCB-Longwood Screening Facility, Harvard Medical School, 2010).

Out of some 52,000 compounds screened, about 1,700 (3.3%) were called active. This is one part of a sample in which actives are shown more often than they occur. Rule as the data show it: active = survival mostly below about 52% (no sharp cut-off); inactive = mostly above about 56%.

The subject of this assay is Wild type. Nature of the assay: S. aureus survival, RN4220 and DeltatarO strains – OD600, teichoic acid synthesis inhibitors, primary screen (AID 463173). Conditions: S. aureus RN4220 wild type/DeltatarO growth, OD600, 18 h, active compounds read low, screened at 18.75 µg/mL (by protocol).
As for `COc1ccc(NS(=O)(=O)c2ccc3c(c2)n(C)c(=O)c(=O)n3C)cc1Cl`, the survival is 77% (inactive). For `CCc1cc(=O)[nH]c(SCc2nc(-c3ccccc3)no2)n1`, the survival is 87% (inactive).

With `CCOc1ccc(-c2cc(NC(=O)Nc3ccccc3C(F)(F)F)c(C(=O)OC)s2)cc1`, the survival is 72% (inactive).

For the compound `COc1ccc(NC(=O)c2cc3c(=O)n(Cc4cccs4)ccc3nc2C)c(OC)c1`, the survival was 83% (inactive). As for `COc1ccc(C(=O)NCc2nc(-c3cccc(C)c3)no2)cc1OC`, the survival is 113% (inactive). In the case of `Cc1ccc(Sc2c(C)nn(C(=O)c3ccc(Cl)cc3)c2C)cc1`, the survival was 2% (active).

In the case of `Cc1ccc(CNC(=O)c2cc(S(=O)(=O)N3CCCCCC3)cn2C)cc1`, the survival was 81% (inactive). As to `O=C(Nc1ccc(N2C(=O)C=CC2=O)cc1Cl)c1ccco1`, the survival was 105% (inactive). `Cc1cc(=O)n(Cc2ccc(Cl)cc2)c2c1c(C)nn2-c1ccccc1`: the survival was 131% (inactive).

Consider `Fc1ccc([C@@H]2Nc3ccccc3[C@@H]3C=CC[C@@H]32)cc1`, for which the survival is 88% (inactive). With `Cc1ccc2sc(N(Cc3cccnc3)C(=O)CCS(=O)(=O)c3ccccc3)nc2c1C`, the survival was 1% (active).

Consider `CCOC(=O)c1sc2ccccc2c1S(=O)(=O)Nc1ccc(C(C)=O)cc1`, for which the survival is 90% (inactive).

Regarding `Cc1ccc(OCCCCn2c(CCNC(=O)C(C)(C)C)nc3ccccc32)cc1`, the survival is 76% (inactive). For `CN1CN2C(=O)N3CN(C)CN4C(=O)N(C1)C2C34` (centres undefined) the value was 110% (inactive); for `N#Cc1c(-n2ncnc2-c2ccc(Br)cc2)sc2c1CCCCC2`, 2% (active); for `Cc1cn2c(=O)cc(COC(=O)c3cccc(NC(=O)c4ccccc4C)c3)nc2s1`, 71% (inactive). In the case of `COc1ccc(N2CC(NC(=O)c3cc4ccccc4o3)CC2=O)cc1OC` (centres undefined), the survival is 70% (inactive).

Take `Cc1cccn2c(=O)cc(CSc3nnc(NC(=O)COc4ccc(F)cc4)s3)nc12`: the survival was -4% (active). For `O=C(Nc1cccc(F)c1)c1ccc2oc(=O)n(Cc3ccccc3)c2c1`, the survival is 81% (inactive). Turning to `COC(=O)c1cc2occc2n1Cc1nc(-c2ccc(C)cc2)oc1C`, the survival is 48% (inactive). `CC1CCN(c2ncnc3c2nnn3C)CC1`: the survival was 83% (inactive). On to `Cc1cn2c(=O)cc(COC(=O)COc3ccc(F)cc3)nc2s1`, for which the survival was 81% (inactive). For `Cc1nc2c(cnn2-c2ccccc2)c(=O)n1-c1ccccc1` the value was 126% (inactive); for `Cc1ccc(OCCCn2c(C3CC(=O)N(c4cccc(Cl)c4)C3)nc3ccccc32)c(C)c1` (centres undefined), 90% (inactive); for `Cc1ccc(C)c(N2CCN(C(=O)C3CCC(CNS(=O)(=O)c4ccc(Br)s4)CC3)CC2)c1` (centres undefined), 76% (inactive).

Regarding `Cc1ccc(Nc2c(-c3ccsc3)nc3c(C)cccn23)cc1`, the survival was -3% (active).

Turning to `C=CCc1ccccc1OCCn1c(C2CC(=O)N(Cc3ccc(F)cc3)C2)nc2ccccc21` (centres undefined), the survival is -16% (active).

Take `COc1ccc(-c2nc(CSCC(=O)N3CCN(c4ccccc4F)CC3)c(C)o2)cc1`: the survival is 24% (inactive). In the case of `Cc1c(Cl)cccc1-n1ncc(C(=O)Nc2ccc(F)cc2F)c1C1CCN(C(=O)OC(C)(C)C)CC1`, the survival was 71% (inactive). For `CC(C)(C)OC(=O)N1CCC(c2c(C(=O)NCc3ccccc3)cnn2-c2ccc(F)cc2)CC1` the value was 133% (inactive); for `Cc1cc(C)c(-c2n[nH]c3c2C(c2ccccc2F)N(Cc2ccco2)C3=O)c(O)c1` (centres undefined), 8% (active). With `Cc1nn2c(C)c(C(=O)NCCc3ccccc3)cnc2c1-c1ccccc1`, the survival is 55% (inactive). Turning to `CCCCn1c(NCc2ccc(OC)cc2O)nc2ccccc21`, the survival was 88% (inactive). For the compound `CC1(C)CC(=O)c2cc(C(=O)Nc3ccc(Cl)cc3)c(=O)[nH]c2C1`, the survival was 71% (inactive). Next, `Cc1ccccc1NC(=O)CSc1nnc(C)c(=O)[nH]1`: 89% (inactive).

On to `Cn1c(=O)c2c(-c3ccccc3)n3c(c2n(C)c1=O)C(c1cc(Cl)ccc1O)Nc1ccccc1-3` (centres undefined), for which the survival was -9% (active).

Regarding `COc1cccc(OC)c1C(=O)Nc1ccc(-c2nc3ncccc3o2)cc1`, the survival was 88% (inactive). For the compound `Oc1c(C(c2ccccc2)N2CCOCC2)sc2nc(-c3ccco3)nn12` (centres undefined), the survival was 88% (inactive). Next, `CCOC(=O)c1c(C)oc2nc(C)nc(N3CCN(c4ccc(OC)cc4)CC3)c12`: 68% (inactive). On to `COc1cccc(C(=O)Nc2nc(-c3nnn(-c4ccccc4C(F)(F)F)c3C)ns2)c1`, for which the survival is 76% (inactive). Regarding `Cc1ccc(Cl)cc1N1CCN(C(c2ccc(F)cc2)c2nnc(-c3ccccc3)o2)CC1` (centres undefined), the survival is 50% (inactive). For `Cc1ccc(NC(=O)c2c(NC(=O)Cc3ccccc3)sc3c2CCCC3)cc1` the value was 49% (inactive).

In the case of `COc1ccc(N2CCN(C(=O)Cc3c(C(=O)O)c(C)cn3C)CC2)cc1`, the survival was 14% (active). For the compound `Cc1ccc(C)c(Cn2c(=O)n(-c3ccc(Cl)cc3)c(=O)c3c(C)c(C)sc32)c1`, the survival is 73% (inactive). Take `CCCN1CCN(C(=O)Cn2c(-c3cccs3)cc3cc(F)ccc32)CC1`: the survival was 85% (inactive). For `CCN(CC)c1cc(C)c2cc(NC(=O)/C=C/c3ccccc3Cl)ccc2n1` the value was 76% (inactive); for `Cc1[nH]c(=O)[nH]c(=O)c1CSCC(=O)O`, 108% (inactive). Turning to `CCc1ccc(CNC(=O)c2sc3ncccc3c2-n2c(C)ccc2C)cc1`, the survival is -3% (active). In the case of `CCc1cccc(NC(=O)CCn2nc(C)cc2C)c1`, the survival is 77% (inactive). `COc1cc(/C=C(\C#N)c2nc3ccccc3[nH]2)ccc1OCc1cccc(C(F)(F)F)c1`: the survival was 66% (inactive). Regarding `COc1ccc(-c2nc3c4ccccc4n(CC(=O)N4CCN(c5ccccc5F)CC4)c(=O)n3n2)cc1`, the survival was 91% (inactive). For the compound `COc1ccc(COC(=O)c2[nH]c3c(c2C)C(=O)CC(c2ccc(OC)c(OC)c2)C3)cc1` (centres undefined), the survival is 92% (inactive).

As to `CC1=C(C(=O)Nc2ccccc2Br)C2(CCC(C)CC2)OC1=O` (centres undefined), the survival is 83% (inactive). Turning to `COc1ccc(C2=C(C(C)=O)Sc3nnc(-c4ccccc4)n3N2C(C)=O)cc1`, the survival is 76% (inactive).

As for `COc1cccc(C2CC(=O)Nc3c2ccc(C)c3C)c1OC` (centres undefined), the survival was 87% (inactive). Regarding `Cc1ccc(CN2CCN(C3CCN(C(=O)OC(C)(C)C)CC3)C(=O)C2=O)cc1`, the survival is 124% (inactive). For the compound `COc1ccc(CCC(=O)NCc2nc3cccnc3n2Cc2ccc(F)cc2)cc1`, the survival was 123% (inactive). For `COc1ccc(-c2nc(Cn3c(SCc4cccc(Cl)c4)nc4ccncc43)c(C)o2)cc1` the value was 132% (inactive). As to `Cc1ccc(CNC(=O)c2ccc(CSCc3ccccc3Cl)o2)cc1`, the survival was 49% (inactive). For `CSc1ncc(C(=O)N2CCN(c3cccc(Cl)c3)CC2)c(C)n1`, the survival is -3% (active). Turning to `Cc1ccc(S(=O)(=O)NCC2CCC(C(=O)NCc3ccc(F)cc3)CC2)cc1` (centres undefined), the survival was 75% (inactive).

As to `Cc1ccc2cccc(NC(=O)c3ccc(-c4cccc(Cl)c4)o3)c2n1`, the survival was 66% (inactive).

As for `COc1cccc(C(=O)NC2CCCC2)c1`, the survival was 103% (inactive).

Regarding `Cc1nc(N2CCOCC2)c2c(C(=O)NCCc3ccccc3)c(C)oc2n1`, the survival was -3% (active). Take `CCCCS(=O)(=O)c1oc(-c2ccc(F)cc2)nc1S(=O)(=O)c1ccc(C)cc1`: the survival was 33% (inactive). On to `CCOC(=O)c1cc2oc(C)cc2n1CCCN1C(=O)c2ccccc2C1=O`, for which the survival is -1% (active).

`Cc1ccc(C)c(N2CCN(C(=O)C3CCN(S(=O)(=O)c4cn(C)cn4)CC3)CC2)c1`: the survival was 75% (inactive).

`COc1ccc(NC(=O)c2oc3ccc(S(=O)(=O)N4CCCCC4)cc3c2C)cc1Cl`: the survival is 73% (inactive).

In the case of `Nc1nn(-c2ccccc2)nc1C(=O)OCc1ccc(Cl)cc1`, the survival was 59% (inactive).

For `O=C(Cn1ncn2c(cc3sccc32)c1=O)NCCc1ccccc1`, the survival is 85% (inactive). As to `CC(=O)Nc1ccc2nc(SCCOc3ccccc3Cl)sc2c1`, the survival is 9% (active). As for `CC(Oc1ccc(F)cc1)C(=O)Nc1nc(-c2ccc(F)cc2)ns1` (centres undefined), the survival is -1% (active). On to `Cc1ccc(CNc2nc3ccccc3c3nc(-c4cccc(C)c4)nn23)cc1`, for which the survival was 26% (inactive). On to `COc1ccccc1CNC(=O)c1ccc2c(c1)N(Cc1cccc(C)c1)C(=O)c1ccccc1S2(=O)=O`, for which the survival was 90% (inactive). `COCCn1c(SCC(=O)c2c[nH]c3ccccc23)nc2cc(C(=O)NC(C)C)ccc2c1=O`: the survival was 14% (active). With `Cc1cc(=O)n2nc(N(C)CC(=O)NCc3ccc(Cl)cc3)sc2n1`, the survival was 85% (inactive). `CCOc1ccc(CNC(=O)c2cnc3sc(N(CC)CC)nn3c2=O)cc1`: the survival was 75% (inactive).

Regarding `COc1cc(OC)c(Nc2c3c(nc4nc(-c5cccs5)nn24)CCCC3)cc1Cl`, the survival was 85% (inactive). Turning to `CCC(=O)C1=C(c2ccc(OC)c(OC)c2)N(C(=O)CC)n2c(CC)nnc2S1`, the survival is 55% (inactive). Turning to `O=C(Cc1cccs1)NC1CC(=O)N(c2ccccc2)C1` (centres undefined), the survival was 78% (inactive). Turning to `CC1CCN(CC2CCN(C(=O)NCc3ccc(F)cc3)CC2)CC1`, the survival is 78% (inactive).

Regarding `Cc1ccc(-c2nc(CCNC(=O)C(=O)Nc3c(C)cccc3C)cs2)cc1`, the survival was 0% (active).

For `Cc1ccc2oc3c(c(=O)c2c1)C(c1cccc(O)c1)N(Cc1ccccc1Cl)C3=O` (centres undefined), the survival is 82% (inactive). For `O=C(CSc1nc(-c2ccc(F)cc2)cc(C(F)(F)F)n1)NCc1ccccc1`, the survival was 84% (inactive). Consider `COc1ccccc1N1CCN(c2nc3ccc(C)cc3n3nnnc23)CC1`, for which the survival was 133% (inactive). As to `Cc1c(-c2nsc(NC(=O)c3ccccc3)n2)nnn1-c1ccc(C(F)(F)F)c(Cl)c1`, the survival was 80% (inactive). For `COc1ccc(C(=O)Oc2ccc3oc(=O)sc3c2)cc1`, the survival was 95% (inactive). For the compound `COc1ccc(-c2noc(-c3ccccc3NC(=O)c3cc(OC)c(OC)c(OC)c3)n2)cc1`, the survival is 79% (inactive). As for `O=C(CSc1nc2ccsc2c(=O)n1Cc1ccc(F)cc1)NCc1ccc(Cl)cc1`, the survival is 81% (inactive). `COC(=O)c1c(NC(=O)CCCOc2cccc(C)c2)sc2c1C(C(=O)OC)CC2` (centres undefined): the survival was -3% (active). For `CC1CCN(C(=O)Cn2c(=O)n(CC3CCC(C(=O)NC(C)C)CC3)c(=O)c3sccc32)CC1` (centres undefined), the survival was 78% (inactive). As to `Cc1ccc(-n2ncc(C(=O)NCCCN3CCN(c4cccc(Cl)c4)CC3)c2-n2cccc2)cc1`, the survival was 59% (inactive).

With `CNS(=O)(=O)c1cn(CC(=O)Nc2ccc(F)cc2F)cc1S(=O)(=O)NC`, the survival was -3% (active). Next, `Oc1ccc(-c2nnc(SCc3ccc(Cl)cc3)o2)cc1`: 112% (inactive).
